This is a sample that favours compounds with a hit; in the whole collection about 5.7% have one here.
A549 tox-1: counter-screen for Nrf2 inhibitors: cytotoxicity in A549 cells. Potency, µM (series often up to 46 µM), for the others: at the top dose activity change, negative = cytotoxicity, hits mostly inhibitors. A549 ARE-Fluc cells, CellTiter-Fluor viability, 18-24 h. 0.16% of 390,000 active; further: potency means the concentration at half of the fitted maximal effect
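A549 ARE_Fluc cells in 5% FBS OPTI-MEM were exposed to compounds in concentration-response for 18-24 h at 37 deg C. Viability was read by CellTiter-Fluor fluorescence (Ex 405/Em 525) after 30 min, before the luciferase read.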
Nrf2 inh: inhibitors of Nrf2 signaling | 2.1% of 360,000 active | A549 ARE-Fluc reporter, luciferase luminescence, 18-24 h | AID 504444 | Potency, µM (titrated, usually from 46 µM), for inactives: at the highest dose activity change, negative = inhibition, actives largely listed as inhibitors; further: potency means the concentration at half of the fitted maximal effect; nearly all actives have a fitted effect of over 60% in size
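In this cell-based qHTS, ARE-driven firefly luciferase in A549 cells reports Nrf2 activity; the luminescent signal after BugLite lysis is the measured value, with a prior CellTiter-Fluor read for cell health.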
PI4K2A block: blocks human PI4K2A kinase activity; Q9BTU6; purified PI4K2A, ADP-Glo luminescence, 1 h; stronger effect = lower value; activity change, negative = inhibition, % at 76.9 µM; 0.13% of 420,000 active; AID 1346378; in the data active means activity change below about -50%; inconclusive means mostly about -30% to -49%;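 further: -100% = wells without enzyme as full effect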
Target sequence (Q9BTU6 whole entry, looked up): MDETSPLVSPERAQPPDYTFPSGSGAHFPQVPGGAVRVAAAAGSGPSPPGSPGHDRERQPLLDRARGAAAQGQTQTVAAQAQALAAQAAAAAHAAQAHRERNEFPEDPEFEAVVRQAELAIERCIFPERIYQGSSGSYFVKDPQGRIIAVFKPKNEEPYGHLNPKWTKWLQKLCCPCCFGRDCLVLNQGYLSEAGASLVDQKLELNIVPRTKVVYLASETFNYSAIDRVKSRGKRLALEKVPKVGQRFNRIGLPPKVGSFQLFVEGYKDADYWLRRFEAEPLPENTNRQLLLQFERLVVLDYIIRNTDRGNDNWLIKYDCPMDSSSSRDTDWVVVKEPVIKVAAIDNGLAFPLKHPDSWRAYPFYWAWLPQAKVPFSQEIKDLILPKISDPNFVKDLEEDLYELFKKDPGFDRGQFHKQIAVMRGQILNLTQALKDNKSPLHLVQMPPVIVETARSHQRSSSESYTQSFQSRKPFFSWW
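PI4K2A activity was measured by ADP-Glo luminescence: enzyme (4 ug/mL stock) and phosphatidylinositol (1.2 mM stock) in Tris pH 7.5/MgCl2/EGTA/Triton X-100 buffer were reacted with ATP (300 microM stock) for one hour at ambient temperature.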
Giardia killer: Giardia lamblia killing. Giardia lamblia trophozoite viability. activity change, % at 7.66 µM, hits read low. 0.15% of 340,000 active; in the data active means activity change below about -80%; inconclusive means between about -30% and that limit;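 further: parasites exposed to compound for two days anaerobically before the ATP read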
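Trophozoite viability was measured as ATP-dependent luminescence, read 15-30 min after reagent addition. Before that, parasites at 100 cells/well were exposed to compounds for 48 h, anaerobically, at 37 deg C.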
KB-3-1 tox: kills parental KB-3-1 adenocarcinoma cells; KB-3-1 viability, CellTiter-Glo ATP luminescence, 72 h; 1.4% of 400,000 active; Potency, µM (doses to about 46.1 µM), actives largely listed as cytotoxic; AID 1347075; further: potency means the concentration at half of the fitted maximal effect; nearly all actives have a fitted effect of over 60% in size
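Screening of KB-3-1 cells (DMEM, 10% FBS, phenol-red free) ran from lowest to highest compound concentration; after 72 h at 37 °C viability was read luminescently and curves fitted.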
KB-V1 MDR tox: KB-V1 MDR subline cytotoxicity; Potency, µM (series often up to 46.1 µM), usual class: cytotoxic; KB-V1 MDR cells viability, CellTiter-Glo, 72 h; 3.4% of 400,000 active; further: potency means the concentration at half of the fitted maximal effect; nearly all actives have a fitted effect of over 60% in size
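In this primary screen, KB-V1 cells overexpressing P-gp are incubated with library compounds (lowest to highest concentration) for 72 h at 37 degrees C before a luminescent ATP viability read.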
FLuc enzyme inh: blocks purified firefly luciferase in Nrf2 counterscreen; shares compounds with Nrf2 inh; purified firefly luciferase, luminescence inhibition; Potency, µM (top dose mostly 57.5 µM), for the others: at the highest dose activity change, negative = inhibition, usual class: inhibitors; 4% of 1,400 active; further: potency means the concentration at half of the fitted maximal effect; nearly all actives have a fitted effect of over 65% in size
A549 tox-2: toxic to A549 ARE-Fluc cells in Nrf2 counterscreen; shares compounds with Nrf2 inh; A549 ARE-Fluc cells, cytotoxicity counterscreen; AID 720523; Potency, µM (titrated, usually from 46.1 µM), without a hit: at the top dose activity change, negative = cytotoxicity, usual class: inhibitors; 2% of 1,400 active;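 further: potency means the concentration at half of the fitted maximal effect; cells exposed to compounds for 18 to 24 hours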
ARE-Fluc inh: reduces Nrf2 ARE reporter signal in A549 cells; A549 ARE-firefly luciferase reporter, luminescence; Potency, µM (titrated, usually from 46.1 µM), without a hit: top-dose activity change, negative = inhibition, most hits filed as inhibitors; shares compounds with Nrf2 inh; 74% of 1,400 active; further: potency means the concentration at half of the fitted maximal effect; nearly all actives have a fitted effect of over 65% in size
The depositor's hits bear a star; i = inactive; ? = inconclusive; nt = not tested or not shown; [ ] = another dose, or the depositor's remark. Unless noted, the call rests on the fitted dose curve; in most records, active means well fitted curve in the direction sought with a large enough effect; inconclusive means small, poorly fitted or top-dose-only effect, or another doubt; inactive means no such curve, though single readings can be large; an effect the other way counts as inactive or inconclusive. Unless noted, on the % scale 0 is the no-effect control and ±100 the full control effect.

SMILES	A549 tox-1	Nrf2 inh	PI4K2A block	Giardia killer	KB-3-1 tox	KB-V1 MDR tox	FLuc enzyme inh	A549 tox-2	ARE-Fluc inh
Cc1cc[n+](CC(=O)c2ccc3c(c2)OCCO3)cc1	10.6%	1.3%	7.6	-14.3	i	i	nt	nt	nt
O=C(NCc1ccccn1)C1CC(c2ccccc2O)=NO1 (centres undefined)	-1.4%	7.4%	3.3	?	i	i	nt	nt	nt
COc1cc(CNCc2ccncc2)cc(Br)c1OCc1ccccc1F	-3.4%	nt	3.7	6.9	4.11µM*	3.66µM*	nt	nt	nt
COC(=O)CC(=O)CSc1nc2cc(C(=O)NCC(C)C)ccc2c(=O)n1CCc1ccccc1	5.5%	?	-0.8	nt	i	i	nt	nt	nt
COc1ccc(NCc2nnc(SCC(=O)N3CCCc4ccccc43)o2)cc1	-3.9%	12.8%	-8.9	7.7	i	i	nt	nt	nt
S=C(NCc1ccccc1)Nc1cccc2cnccc12	-13.1%	2.59µM*	1.2	-1.0	i	?	-13.7%	-2.2%	7.31µM*
Oc1c(C(Nc2nccs2)c2ccc(C(F)(F)F)cc2)ccc2cccnc12 (centres undefined)	-10.4%	4.61µM*	6.5	-8.9	?	?	-11.2%	-23.2%	5.8µM*
Cc1ccc(-c2ccc(=O)n(Cc3cccc(Br)c3)n2)cc1	3.4%	-8.4%	-1.5	-20.0	?	16.4µM*	nt	nt	nt
O=C(c1ccccn1)N(Cc1ccco1)C1(C(=O)NC2CCCC2)CCCCC1	-10.0%	-3.2%	-0.9	-16.5	i	?	nt	nt	nt
Clc1ccc(-n2c(SCc3cccc4ccccc34)nnc2-c2ccccc2)cc1	nt	nt	-4.2	nt	nt	nt	nt	nt	nt
Cc1ccc(S(=O)(=O)N2CCc3ccccc3CC2)cc1	-1.8%	8.2µM*	-10.4	-3.7	?	?	2.8%	-1.7%	4.11µM*
CCc1ccccc1N1CC(c2nnc(NC(=O)c3ccco3)s2)CC1=O (centres undefined)	0.4%	5.3%	1.0	nt	i	i	nt	nt	nt
Cn1c2cc(S(C)=O)sc2c2cnn(Cc3ccccc3F)c(=O)c21 (centres undefined)	11.4%	-14.0%	nt	nt	nt	nt	nt	nt	nt
CN(C)c1ccc(/C=C/C(=O)c2ccc(O)cc2)cc1	4.3%	5.17µM*	-0.7	-12.9	?	i	0.213µM*	0.6%	2.31µM*
N#C/C(=C/c1ccc(N2CCCC2)c([N+](=O)[O-])c1)c1nc2ccccc2[nH]1	-1.7%	26.7%	2.1	1.7	i	i	nt	nt	nt
Cc1ccccc1CS(=O)(=O)Cc1ccc(C(=O)Nc2cccc(Cl)c2F)o1	nt	nt	-1.5	nt	nt	nt	nt	nt	nt
CN(Cc1ccc(OC(F)F)cc1)C(=O)c1cccc(S(=O)(=O)N2CCN(Cc3ccccc3)CC2)c1	-17.0%	6.51µM*	1.8	17.4	14.6µM*	?	-0.5%	-23.2%	6.51µM*
CC[N+](C)(CC)CCOC(=O)C(O)(c1ccccc1)C1CCCCC1 (centres undefined)	-4.4%	7.31µM*	-0.2	3.3	i	i	-1.2%	9.2µM*	?
C[n+]1ccccc1/C=C/c1c(F)cccc1F	?	2.59µM*	1.0	-12.4	?	i	1.3%	-29.8%	2.06µM*
Cc1cc([N+](C)(C)C)cc(C)c1/C=C/c1ccnc2ccccc12	nt	nt	nt	nt	i	i	nt	nt	nt
COc1ccc(N2CCN(C(=O)CN3CCN(c4nc(-c5ccc(F)cc5)cs4)CC3)CC2)cc1	?	7.31µM*	1.4	-27.9	23.1µM*	?	-5.4%	-16.0%	11.6µM*
Cc1nc2ccc3nc(NC(=O)c4ccc5c(c4)OCCO5)sc3c2s1	-5.0%	-1.4%	12.0	-16.1	i	i	nt	nt	nt
Cc1ncoc1C(=O)NC1CCCc2c1cnn2-c1ccc(C(C)(C)C)cc1 (centres undefined)	?	2.31µM*	-2.9	-11.0	18.4µM*	i	?	-6.1%	5.17µM*
CCN(CC)S(=O)(=O)c1ccc(NC(=O)c2ccc(N3CCCC3=O)cc2)cc1	-15.8%	1.46µM*	-0.8	4.5	i	i	-1.1%	-5.5%	7.31µM*
COc1cc2c(cc1OC)CN(C(=O)CN1CCN(S(=O)(=O)c3ccccc3Br)CC1)CC2	-6.8%	1.84µM*	-2.9	21.9	i	i	2.7%	-16.4%	-4.7%
SMILES	A549 tox-1	Nrf2 inh	PI4K2A block	Giardia killer	KB-3-1 tox	KB-V1 MDR tox	FLuc enzyme inh	A549 tox-2	ARE-Fluc inh
CCN(CC)c1ccc(/C=C/c2ccncc2)cc1	nt	nt	nt	nt	0.517µM*	i	-13.9%	6.51µM*	1.46µM*
Cc1cc(NC(=O)CSc2nc3c(sc4ccccc43)c(=O)n2CCCN2CCOCC2)n[nH]1	?	7.31µM*	0.6	6.9	13µM*	i	2.1%	?	10.3µM*
Cc1ccc(S(=O)(=O)N(C)Cc2ccc(C(=O)N/N=C/c3ccc(OC(F)F)cc3OC(F)F)cc2)cc1	-1.6%	9.2µM*	-2.6	-2.6	?	5.8µM*	2.2%	-6.7%	4.61µM*
COc1cccc(CN(C)C(=O)c2cccc(S(=O)(=O)NCc3ccccc3)c2)c1OC	-10.9%	7.31µM*	-14.1	-0.2	i	?	0.0%	-3.0%	-2.7%
Cn1cncc1CNc1ncnc2ccc(-c3ccc4c(c3)OCO4)cc12	13.3%	6.5%	nt	nt	nt	nt	nt	nt	nt
Nc1ncnc2c(C3OC(CO)C(O)C3O)c[nH]c12 (centres undefined)	?	0.231µM*	-4.8	13.6	0.184µM*	0.291µM*	2.4%	?	0.103µM*
COc1ccccc1C(=O)Nc1nc(-c2ccc(S(=O)(=O)N3CCOCC3)cc2)cs1	-28.0%	5.17µM*	7.6	-11.0	14.6µM*	4.61µM*	-12.3%	-16.9%	1.3µM*
CC(C)(C)c1ccc(-c2nnc(SCc3ccccc3)n2Cc2ccco2)cc1	nt	nt	-8.8	nt	nt	nt	nt	nt	nt
C=C(c1ccc2ccccc2n1)c1cccs1	nt	nt	nt	nt	11.6µM*	i	-5.6%	-29.7%	?
CNc1snc(C)c1C(=O)OCC(=O)c1ccc(OC)c(F)c1	-4.4%	11.4%	-1.5	10.1	i	?	nt	nt	nt

Assay outcomes (PubChem)
